Results reported in PubChem BioAssay AID686979 (National Center for Advancing Translational Sciences (NCATS), 2013).
In all, about 420,000 compounds went through this assay and about 50,000 (12%) were called active. About 26% were inconclusive and are not listed. The entries come from a sample that favours actives as a whole. Where a call stands in place of a potency, no number is given. Values without a mark were called inactive. Calls follow the shape of the dose curve; as a rule, active = well fitted inhibition curve with a large enough effect; inconclusive = small, poorly fitted or top-dose-only effect; inactive = flat fitted curve, though single readings scatter.

Experiment: qHTS for Inhibitors of human tyrosyl-DNA phosphodiesterase 1 (TDP1): qHTS in cells in presence of CPT; also: nearly all actives have a fitted effect of over 55% in size
Conditions: chicken DT40 Tdp1-/-;hTDP1 cells + 20 nM CPT, ATP luminescence, 48 h; series mostly up to 46.2 µM
In short: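 Chicken DT40 Tdp1-/- cells stably complemented with human TDP1 were seeded at 400 cells/well in medium containing 20 nM camptothecin, exposed to pin-transferred compounds, and grown at 37 °C for at least 48 hr. Viability was read as ATP luminescence.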
Potency is read from the fitted curve at half-maximal effect.

Q: Which Potency does the source give for C#CCOCCOCCOCCNc1nc(N2CCN(C(=O)[C@H](CCCCN)n3cc(CCC(=O)O)nn3)CC2)nc(N2CCN(C(=O)[C@H](CCCCN)n3cc(CC(C)O)nn3)CC2)n1 (stereo partly drawn) here?
A: Its Potency is “inactive”.

Q: Which Potency does the source give for Cc1ccccc1/C=C\c1nc(O)c([N+](=O)[O-])c(=O)[nH]1 here?
A: Its Potency is “inactive”.

Q: Which Potency does the source give for CC(=O)Nc1cnc(-c2ccc(O)cc2C)cn1 here?
A: Its Potency is 9.2 µM (active).

Q: For CCCCNC(=O)N(O)C1N(/N=C/c2ccccc2O)C(=S)SC1(C)C (stereo not drawn), which Potency is on record?
A: Its Potency is “inactive”.

Q: Which Potency does the source give for COc1ccccc1C1=Nc2cccc3cccc(c23)N1 here?
A: Its Potency is 5.17 µM (active).

Q: For Cc1ccc(S(=O)(=O)N2CCCCC2)cc1NC(=O)[C@@H]1CCCN1C(=O)c1cccs1, which Potency is on record?
A: Its Potency is “inactive”.

Q: For COc1ccc(S(=O)(=O)N2CCN(c3ncnc4c(-c5ccccc5)nsc34)CC2)cc1, which Potency is on record?
A: Its Potency is 16.4 µM (active).

Q: With CC(C)Oc1ccc(/C=N/NC(=O)c2nnn(-c3nonc3N)c2CN(C)C2CCCCC2)cc1 as the molecule, how does the Potency read?
A: The Potency was “inactive”.

Q: With CCOc1ccc(S(=O)(=O)N(CC(=O)O)c2ccccc2)cc1 as the molecule, how does the Potency read?
A: The Potency was “inactive”.

Q: For CC(O)c1ccc(OCCN(C)c2ccccn2)cc1 (stereo not drawn), which Potency is on record?
A: Its Potency is “inactive”.

Q: For Cc1sc2ncnc(N3CCC(C(=O)NNC(=O)c4ccc(F)cc4)CC3)c2c1C, which Potency is on record?
A: Its Potency is 18.4 µM (active).

Q: For O=C(CN1C(=O)c2ccc([N+](=O)[O-])cc2C1=O)Nc1nnc(C2CC2)s1, which Potency is on record?
A: Its Potency is “inactive”.

Q: Which Potency does the source give for NC(=S)NN=Cc1ccc(OC(=O)COc2cc(Cl)c(Cl)cc2Cl)cn1 here?
A: Its Potency is 6.51 µM (active).

Q: For CCOC1=C2CN(S(=O)(=O)c3ccc(C)cc3)[C@H](c3cccs3)C[C@H]2[C@H]2C(=O)N(c3ccccc3)C(=O)[C@H]2C1, which Potency is on record?
A: Its Potency is “inactive”.

Q: For O=C(NCc1ccco1)/C(=C\c1cccc([N+](=O)[O-])c1)NC(=O)c1ccco1, which Potency is on record?
A: The Potency was “inactive”.

Q: Which Potency does the source give for CCOc1ccccc1NC(=O)CCS(=O)(=O)c1cccc2nsnc12 here?
A: The Potency was “inactive”.

Q: With COC(=O)Cc1ccc(OCC(=O)Nc2ccc(OC(F)(F)F)cc2)cc1 as the molecule, how does the Potency read?
A: The Potency was “inactive”.

Q: For Cc1ccc(S(=O)(=O)N[C@H](CO)C(C)C)cc1, which Potency is on record?
A: The Potency was “inactive”.

Q: With CC(=O)Nc1ccc(S(=O)(=O)Nc2nc(-c3ccc(C(C)(C)C)cc3)cs2)cc1 as the molecule, how does the Potency read?
A: Its Potency is “inactive”.

Q: With COC(=O)c1ccc(CNC(=O)Cn2cc(C)c(=O)[nH]c2=O)cc1 as the molecule, how does the Potency read?
A: Its Potency is “inactive”.

Q: With CN(CC(=O)O)S(=O)(=O)c1ccc2oc3ccccc3c2c1 as the molecule, how does the Potency read?
A: Its Potency is “inactive”.

Q: For O=C(COC(=O)/C=C/c1cccc(Cl)c1)NCCc1ccccc1, which Potency is on record?
A: The Potency was “inactive”.

Q: For COc1cccc(NC(=O)C(Sc2nnnn2C)c2ccccc2)c1 (stereo not drawn), which Potency is on record?
A: Its Potency is “inactive”.

Q: Which Potency does the source give for COc1ccc(C(=O)OCC(=O)NCC2CCCCC2)cc1S(=O)(=O)N1CCCc2ccccc21 here?
A: Its Potency is “inactive”.

Q: With CC(C)NC(=S)NN=C1CCCCCCCCCCC1 as the molecule, how does the Potency read?
A: The Potency was 13 µM (active).

Q: For CCOc1ccc(NC(=O)Cn2cc(C(=O)c3ccc(C)cc3)c(=O)c3cc4c(cc32)OCCO4)cc1, which Potency is on record?
A: The Potency was “inactive”.

Q: For CCOc1ccc(CNC(=O)CCC(=O)N2CCSc3ccccc32)cc1, which Potency is on record?
A: The Potency was “inactive”.

Q: Which Potency does the source give for Cc1nc2ccccc2nc1CC(O)(c1ccccc1)c1ccccc1 here?
A: The Potency was “inactive”.

Q: For CC(C)NC(=O)N1CC[C@@]2(CCCN(C(=O)c3ccco3)C2)C1, which Potency is on record?
A: Its Potency is “inactive”.

Q: For COc1ccccc1CNc1nc2ccc(Cl)cc2n2cnnc12, which Potency is on record?
A: The Potency was “inactive”.

Q: With CCOC(=O)c1c(NC(=O)CCC(=O)NCc2ccco2)sc2c1CCCC2 as the molecule, how does the Potency read?
A: Its Potency is “inactive”.

Q: Which Potency does the source give for Cc1ccc(S(=O)(=O)N2CCC(Oc3ccc(-n4cnnn4)cc3)CC2)cc1 here?
A: The Potency was “inactive”.

Q: For CCCCC(=O)NC(c1ccc(OC)c(OC)c1)c1ccc2cccnc2c1O (stereo not drawn), which Potency is on record?
A: The Potency was 1.3 µM (active).

Q: For COc1ccc(N2C(=O)c3ccccc3NC2c2ccc(OC)c(CN3CCOCC3)c2)cc1 (stereo not drawn), which Potency is on record?
A: The Potency was “inactive”.

Q: For COc1ccc(CCNc2ncnc3sc(C(=O)N4CCCC4)c(C)c23)cc1OC, which activity change, negative = growth inhibition is on record?
A: Its activity change, negative = growth inhibition is 3.59% [at 9.04 µM].

Q: For Cc1cc(NC(=O)CCC(=O)N(CC(=O)NC2CCCC2)c2ccc(F)cc2)no1, which Potency is on record?
A: Its Potency is “inactive”.

Q: With COc1ccc(CNC(=O)C(=O)NCC2OCCN2C(=O)c2ccc(OC)cc2)cc1 (stereo not drawn) as the molecule, how does the Potency read?
A: The Potency was “inactive”.

Q: For O=C(Cc1ccc(S(=O)(=O)N2CCOCC2)s1)Nc1ccc(Br)c(C(F)(F)F)c1, which Potency is on record?
A: Its Potency is 14.6 µM (active).

Q: For CN(C)c1ccc(C(CNC(=O)c2ccc(F)cc2)c2c[nH]c3ccccc23)cc1 (stereo not drawn), which Potency is on record?
A: The Potency was 18.4 µM (active).

Q: For COc1ccc(S(=O)(=O)NCCc2c[nH]c3ccccc23)cc1OC, which Potency is on record?
A: The Potency was “inactive”.

Q: Which Potency does the source give for Cc1ccc(CSCC(=O)N(C)CC(=O)Nc2cccc(F)c2)cc1 here?
A: Its Potency is “inactive”.

Q: With CCn1c(SC(C)C(=O)Nc2ccc(N3CCOCC3)cc2)nnc1-c1ccco1 (stereo not drawn) as the molecule, how does the Potency read?
A: Its Potency is “inactive”.

Q: With Cc1nc(C)c(-c2csc(NCCc3ccccc3)n2)s1 as the molecule, how does the Potency read?
A: The Potency was 14.6 µM (active).

Q: Which Potency does the source give for CCN1C(=O)/C(=C\N2CCN(c3cccc(Cl)c3)CC2)SC1=S here?
A: Its Potency is “inactive”.

Q: For Cc1cccc(C)c1NC(=O)CCS(=O)(=O)c1cccc2nsnc12, which Potency is on record?
A: Its Potency is “inactive”.

Q: For CCCS(=O)(=O)N1CCN(C(=O)c2cccs2)CC1, which Potency is on record?
A: Its Potency is “inactive”.

Q: For COc1ccc2[nH]c3nc(SCC(=O)NC4CC4)nnc3c2c1, which Potency is on record?
A: The Potency was “inactive”.

Q: For N#Cc1c(-c2ccc(F)cc2)cc(C2CC2)nc1SCC(=O)c1cccs1, which Potency is on record?
A: Its Potency is “inactive”.

Q: For CC(OC(=O)c1cccnc1Cl)C(=O)NC1CCCCC1 (stereo not drawn), which Potency is on record?
A: The Potency was “inactive”.

Q: For O=[N+]([O-])c1ccc(N2CCN(CC(O)COc3ccccc3)CC2)cc1 (stereo not drawn), which Potency is on record?
A: The Potency was 20.6 µM (active).

Q: For COc1ccc(NC(=O)c2ccc3oc(=O)c(S(=O)(=O)c4ccc(F)cc4)cc3c2)c(OC)c1, which Potency is on record?
A: The Potency was “inactive”.

Q: With Cn1c(=O)c2c(-c3ccccc3Br)n(Cc3ccccc3)cc2n(C)c1=O as the molecule, how does the Potency read?
A: The Potency was 20.6 µM (active).

Q: For COc1cc(CN2CCNC(=O)C2CC(=O)NCCc2ncccc2C)cc(OC)c1 (stereo not drawn), which Potency is on record?
A: Its Potency is “inactive”.

Q: Which Potency does the source give for Cc1oc(C)c2c(=O)cc(-c3ccc4c(c3)OCO4)cc(OC(=O)c3ccc(Cl)cc3)c12 here?
A: The Potency was 20.6 µM (active).

Q: For CCOc1cccc(C(=O)Nc2nnc(-c3cccs3)s2)c1, which Potency is on record?
A: Its Potency is “inactive”.

Q: Which Potency does the source give for CCCCN1C(=O)c2ccc(C(=O)Nc3ccc(S(=O)(=O)N(C)C)cc3)cc2C1=O here?
A: The Potency was “inactive”.

Q: With CCOc1cc(S(=O)(=O)NCc2ccc3c(c2)OCO3)ccc1F as the molecule, how does the Potency read?
A: Its Potency is “inactive”.

Q: With O=C(O)C1CCN(C(=O)OCc2ccccc2)CC1 as the molecule, how does the Potency read?
A: The Potency was “inactive”.

Q: For OC(CNC1CCCC1)COc1ccc(F)cc1 (stereo not drawn), which Potency is on record?
A: The Potency was “inactive”.

Q: With Cc1nc(C)c(C(=O)N(c2ccc(C)c(C)c2)C(C(=O)NCc2ccco2)c2ccccc2)s1 (stereo not drawn) as the molecule, how does the Potency read?
A: The Potency was “inactive”.

Q: For Cc1ccccc1CN1CCC(CNC(=O)c2c(C)oc3ncnc(N4CCCCC4)c23)CC1, which Potency is on record?
A: Its Potency is “inactive”.

Q: For COc1ccccc1/C=C/C=N/NC(=O)CN1CCN(Cc2ccccc2)CC1, which Potency is on record?
A: The Potency was “inactive”.

Q: Which Potency does the source give for O=C(NCc1ccccc1Cl)C(=O)NCC1CCCN1S(=O)(=O)c1cccs1 (stereo not drawn) here?
A: The Potency was “inactive”.
